Assay results reported in PubChem BioAssay (NCI).
About 79,000 compounds went through this panel and 15% of them were active in at least one assay; those are over-represented in the sample as a whole. A number with no mark means an inactive call. Active and inactive are the calls of the source. Rule as the data show it: active = growth inhibition above about 70%; inactive = the rest.

How the values were obtained:
[1] = NCI Yeast Anticancer Drug Screen. Data for the rad50EPP+ strain (AID 151);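 also: 0% = growth of vehicle-treated control cultures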; conditions: S. cerevisiae rad50 mutant strain, active compounds read high
Summary of the method: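 Measured: growth inhibition of rad50EPP+ yeast. Reference: vehicle-treated controls. Screen uses strains with defined genetic alterations in DNA damage repair or cell cycle control.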

[2] = NCI Yeast Anticancer Drug Screen. Data for the mgt1 strain (AID 153); conditions: S. cerevisiae mgt1 mutant growth inhibition, active compounds read high
Summary of the method: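 Compounds were applied to mgt1 mutant yeast, and growth was then compared against vehicle-treated control cultures to give percent inhibition.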

[3] = NCI Yeast Anticancer Drug Screen. Data for the rad50 strain (AID 155);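 also: 0% = growth of vehicle-only cultures of the same strain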; conditions: S. cerevisiae rad50 strain growth inhibition, active compounds read high
Summary of the method: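 Readout: growth inhibition relative to vehicle-treated cultures. Compound exposure was carried out in a genetically defined yeast strain deficient in DNA damage repair.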

[4] = NCI Yeast Anticancer Drug Screen. Data for the mec2-1 strain (AID 157); conditions: S. cerevisiae mec2-1 strain, active compounds read high
Summary of the method: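 Compounds were applied to mec2-1 yeast cells. Their growth was then compared with that of vehicle-treated cultures to give growth inhibition.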

[5] = NCI Yeast Anticancer Drug Screen. Data for the rad14 strain (AID 159);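 also: 0% = growth of vehicle-treated control cultures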; conditions: S. cerevisiae rad14 strain growth inhibition, active compounds read high
Summary of the method: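 Growth inhibition vs vehicle controls; genetically altered yeast strain (DNA damage repair defect) treated with test compounds.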

[6] = NCI Yeast Anticancer Drug Screen. Data for the sgs1 mgt1 strain (AID 161);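 also: 0% = growth of cultures given vehicle only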; conditions: S. cerevisiae sgs1 mgt1 strain, active compounds read high
Summary of the method: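 This yeast growth screen uses a strain with defined DNA-repair lesions; compound-treated growth is compared with vehicle-treated growth.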

[7] = NCI Yeast Anticancer Drug Screen. Data for the CLN2oe strain (AID 163);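 also: 0% = growth of vehicle-only control cultures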; conditions: S. cerevisiae CLN2oe strain, active compounds read high
Summary of the method: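 Cells of an engineered yeast line with disturbed cell-cycle regulation are treated with compound. Inhibition of growth is then calculated relative to the vehicle-treated reference.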

[8] = NCI Yeast Anticancer Drug Screen. Data for the cln2 rad14 strain (AID 165);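 also: 0% = growth equal to vehicle treated cultures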; conditions: S. cerevisiae cln2 rad14 strain, active compounds read high
Summary of the method: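 Strain: cln2 rad14 yeast, altered in cell cycle control and DNA damage repair. Read-out: growth inhibition vs vehicle.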

[9] = NCI Yeast Anticancer Drug Screen. Data for the bub3 strain (AID 167); conditions: S. cerevisiae bub3 mutant strain, active compounds read high
Summary of the method: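 Readout: yeast growth inhibition, expressed relative to vehicle-only wells. The test organism is a mutant strain from a panel with lesions in DNA repair or checkpoint genes.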

[10] = NCI Yeast Anticancer Drug Screen. Data for the wt2 strain (AID 169);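 also: 0% = growth of vehicle-treated yeast cultures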; conditions: S. cerevisiae wt2 strain growth inhibition, active compounds read high
Summary of the method: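 Growth of compound-treated yeast is measured and expressed as inhibition relative to vehicle-only controls.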

[11] = NCI Yeast Anticancer Drug Screen. Data for the mlh1 strain (AID 171);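 also: 0% = growth of vehicle-treated control cultures of the same strain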; conditions: S. cerevisiae mlh1 strain growth inhibition, active compounds read high
Summary of the method: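 Test agents were incubated with yeast bearing a defined DNA damage repair or cell cycle control alteration; values are growth inhibition normalised to vehicle-treated cultures.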

[12] = NCI Yeast Anticancer Drug Screen. Data for the sgs1 strain (AID 173);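 also: 0% = growth of vehicle-only control cultures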; conditions: S. cerevisiae sgs1 mutant, active compounds read high
Summary of the method: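 Strain with an altered DNA repair or cell cycle pathway exposed to compound. Growth then measured. Value = inhibition versus vehicle control.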

[13] = NCI Yeast Anticancer Drug Screen. Data for the mlh1 rad18 strain (AID 175); conditions: S. cerevisiae mlh1 rad18 strain growth inhibition; at 50.0 µM; active compounds read high
Summary of the method: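 A repair-deficient yeast strain is exposed to test compound, and growth is scored relative to vehicle-treated controls.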

[14] = NCI Yeast Anticancer Drug Screen. Data for the rad18 strain (AID 177); conditions: S. cerevisiae rad18 mutant growth inhibition, active compounds read high
Summary of the method: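 DNA-repair-defective yeast; compound treatment; growth inhibition scored against vehicle.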

[15] = NCI Yeast Anticancer Drug Screen. Data for the wt1 strain (AID 149);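 also: 0% = growth of vehicle-treated wt1 cultures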; conditions: S. cerevisiae wt1 strain (SPY 50644) growth inhibition, active compounds read high
Summary of the method: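 Growth inhibition read against vehicle controls after compound exposure of the wt1 yeast strain.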

[16] = at 5.0 µM (retest, dose inferred, filed as 0.5)
[17] = at 50.0 µM (retest, dose inferred, filed as 5.0)

With `CN(N=O)C(=O)N[C@@H](C=O)[C@@H](O)[C@H](O)[C@H](O)CO` the growth inhibition ([1]; at 1.2 µM) was 0%, the growth inhibition ([1]; at 3.7 µM) was 0% and the growth inhibition ([1]; at 11.0 µM) was 0%. For the same compound, the growth inhibition ([1]; at 33.0 µM) was -7%, the growth inhibition ([1]; at 100.0 µM) was 3% and the growth inhibition ([2]; at 1.2 µM) was -1%. The growth inhibition ([2]; at 3.7 µM) was -1%, the growth inhibition ([2]; at 11.0 µM) was -18% and the growth inhibition ([2]; at 33.0 µM) was 0%. The growth inhibition ([2]; at 100.0 µM) was -1%, the growth inhibition ([3]; at 1.2 µM) was -1% and the growth inhibition ([3]; at 3.7 µM) was -1%. It also gave a growth inhibition ([3]; at 11.0 µM) of 4%, a growth inhibition ([3]; at 33.0 µM) of -1% and a growth inhibition ([3]; at 50.0 µM) of 3.9%. The growth inhibition ([3]; at 100.0 µM) was -2%, the growth inhibition ([4]; at 1.2 µM) was -3% and the growth inhibition ([4]; at 3.7 µM) was -7%. For the same compound, the growth inhibition ([4]; at 11.0 µM) was -6%, the growth inhibition ([4]; at 33.0 µM) was 2% and the growth inhibition ([4]; at 50.0 µM) was -7.8%. The growth inhibition ([4]; at 100.0 µM) was -7%, the growth inhibition ([5]; at 1.2 µM) was -1% and the growth inhibition ([5]; at 3.7 µM) was -3%. For the same compound, the growth inhibition ([5]; at 11.0 µM) was -2%, the growth inhibition ([5]; at 33.0 µM) was -2% and the growth inhibition ([5]; at 100.0 µM) was -4%. It also gave a growth inhibition ([6]; at 50.0 µM) of 17.6%, a growth inhibition ([7]; at 1.2 µM) of -10% and a growth inhibition ([7]; at 3.7 µM) of -3%. It also gave a growth inhibition ([7]; at 11.0 µM) of -6%, a growth inhibition ([7]; at 33.0 µM) of -9% and a growth inhibition ([7]; at 100.0 µM) of -6%. The growth inhibition ([8]; at 50.0 µM) was -1.1%, the growth inhibition ([9]; at 1.2 µM) was 1% and the growth inhibition ([9]; at 3.7 µM) was 0%. It also gave a growth inhibition ([9]; at 11.0 µM) of 0%, a growth inhibition ([9]; at 33.0 µM) of -4% and a growth inhibition ([9]; at 50.0 µM) of 7.3%. It also gave a growth inhibition ([9]; at 100.0 µM) of -1%, a growth inhibition ([10]; at 1.2 µM) of -3% and a growth inhibition ([10]; at 3.7 µM) of 0%. For the same compound, the growth inhibition ([10]; at 11.0 µM) was -2%, the growth inhibition ([10]; at 33.0 µM) was -1% and the growth inhibition ([10]; at 100.0 µM) was -1%. It also gave a growth inhibition ([11]; at 1.2 µM) of -1%, a growth inhibition ([11]; at 3.7 µM) of -1% and a growth inhibition ([11]; at 11.0 µM) of 1%. For the same compound, the growth inhibition ([11]; at 33.0 µM) was 0%, the growth inhibition ([11]; at 100.0 µM) was 0% and the growth inhibition ([12]; at 1.2 µM) was 0%. It also gave a growth inhibition ([12]; at 3.7 µM) of 0%, a growth inhibition ([12]; at 11.0 µM) of 2% and a growth inhibition ([12]; at 33.0 µM) of 2%. For the same compound, the growth inhibition ([12]; at 100.0 µM) was 1%, the growth inhibition [13] was 4.1% and the growth inhibition ([14]; at 1.2 µM) was 0%. For the same compound, the growth inhibition ([14]; at 3.7 µM) was 0%, the growth inhibition ([14]; at 11.0 µM) was 0% and the growth inhibition ([14]; at 33.0 µM) was 2%. For the same compound, the growth inhibition ([14]; at 100.0 µM) was 19%.
For `CCOC(=O)C1=C(C)NC(C)=C(C(=O)OCC)C1c1ccc(C)cc1`, the growth inhibition ([15]; at 1.2 µM) was 28%, the growth inhibition ([15]; at 3.7 µM) was 19% and the growth inhibition ([15]; at 11.0 µM) was 57%. The growth inhibition ([15]; at 33.0 µM) was 97% (active), the growth inhibition ([15]; at 100.0 µM) was 96% (active) and the growth inhibition ([1]; at 1.2 µM) was -21%. It also gave a growth inhibition ([1]; at 3.7 µM) of -27%, a growth inhibition ([1]; at 11.0 µM) of -25% and a growth inhibition ([1]; at 33.0 µM) of -13%. It also gave a growth inhibition ([1]; at 100.0 µM) of 27%, a growth inhibition ([3]; at 1.2 µM) of 30% and a growth inhibition ([3]; at 3.7 µM) of 31%. The growth inhibition [3, 16] was -24%, the growth inhibition ([3]; at 11.0 µM) was 59% and the growth inhibition ([3]; at 33.0 µM) was 96% (active). For the same compound, the growth inhibition [3, 17] was 21%, the growth inhibition ([3]; at 50.0 µM) was 88.7% (active) and the growth inhibition ([3]; at 100.0 µM) was 96% (active). It also gave a growth inhibition ([4]; at 1.2 µM) of 27%, a growth inhibition ([4]; at 3.7 µM) of -6% and a growth inhibition [4, 16] of -24%. The growth inhibition ([4]; at 11.0 µM) was 39%, the growth inhibition ([4]; at 33.0 µM) was 97% (active) and the growth inhibition [4, 17] was 7%. For the same compound, the growth inhibition ([4]; at 50.0 µM) was 91.5% (active), the growth inhibition ([4]; at 100.0 µM) was 95% (active) and the growth inhibition ([5]; at 1.2 µM) was 17%. The growth inhibition ([5]; at 3.7 µM) was 14%, the growth inhibition ([5]; at 11.0 µM) was 69% and the growth inhibition ([5]; at 33.0 µM) was 96% (active). The growth inhibition ([5]; at 100.0 µM) was 93% (active), the growth inhibition [6, 16] was -20% and the growth inhibition [6, 17] was 75% (active). For the same compound, the growth inhibition ([6]; at 50.0 µM) was 91.8% (active), the growth inhibition ([7]; at 1.2 µM) was 26% and the growth inhibition ([7]; at 3.7 µM) was 13%. The growth inhibition ([7]; at 11.0 µM) was 33%, the growth inhibition ([7]; at 33.0 µM) was 96% (active) and the growth inhibition ([7]; at 100.0 µM) was 95% (active). For the same compound, the growth inhibition [8, 16] was -31%, the growth inhibition [8, 17] was 29% and the growth inhibition ([8]; at 50.0 µM) was 90% (active). For the same compound, the growth inhibition ([9]; at 1.2 µM) was 61%, the growth inhibition ([9]; at 3.7 µM) was 78% (active) and the growth inhibition [9, 16] was -13%. For the same compound, the growth inhibition ([9]; at 11.0 µM) was 91% (active), the growth inhibition ([9]; at 33.0 µM) was 97% (active) and the growth inhibition [9, 17] was 90% (active). For the same compound, the growth inhibition ([9]; at 50.0 µM) was 91.3% (active), the growth inhibition ([9]; at 100.0 µM) was 95% (active) and the growth inhibition ([10]; at 1.2 µM) was 5%. For the same compound, the growth inhibition ([10]; at 3.7 µM) was 7%, the growth inhibition ([10]; at 11.0 µM) was 53% and the growth inhibition ([10]; at 33.0 µM) was 96% (active). The growth inhibition ([10]; at 100.0 µM) was 96% (active), the growth inhibition ([11]; at 1.2 µM) was 8% and the growth inhibition ([11]; at 3.7 µM) was 9%. For the same compound, the growth inhibition ([11]; at 11.0 µM) was 55%, the growth inhibition ([11]; at 33.0 µM) was 96% (active) and the growth inhibition ([11]; at 100.0 µM) was 95% (active).
